For 20 compounds, growth inhibition, inhibition and outcome results are on record in PubChem BioAssay.

The structures appear in SMILES notation. Unmarked numbers belong to inactive results. For some of these results: Entries with a potency or affinity are not part of this list. Active and inactive are the calls of the source. Unless noted, the rule behind the calls is not given here.

Assay [1] in a line: antimalarial activity against Dd2 strain (AID 2302;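 active = growth inhibition above 50% at the single 2 µM test dose, taken to imply half-maximal potency below 2 µM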;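 note: 0% = DMSO untreated growth and 100% = chloroquine plus artemisinin killed control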). To be noted: P. falciparum Dd2 in RBCs, LDH growth readout, 72 h; at 2 µM; hits give high values.
A short description of assay [2]: HepG2 cytotoxicity, primary screen, cytotoxicity control for P. falciparum antimalarial project, cell-based, ATP luminescence (AID 2303;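 active = inhibition above 50%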;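 note: 0% = DMSO wells and 100% = digitonin-killed cells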). To be noted: HepG2 viability, 24-48 h, at 10 µM, hits give high values.
Assay [3] has as its target L-lactate dehydrogenase (Plasmodium falciparum (isolate CDC / Honduras)) (UniProt Q27743). As to the kind of experiment: PfLDH activity inhibition – cell lysate, 3D7 strain, counter-screen for P. falciparum growth inhibition project (AID 2304).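 Note: 0% = vehicle and 100% = reference inhibitor.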 To be noted: P. falciparum 3D7 crude extract, LDH APAD/NBT absorbance; at 2 µM; hits give high values.
Assay [4] can be described thus: inhibition of 3D7 malaria parasite growth – strain 3D7 (AID 2306).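 Note: 0% = DMSO wells and 100% = chloroquine plus artemisinin control wells.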 To be noted: P. falciparum 3D7 erythrocytic growth, LDH absorbance, 72 h; at 2 µM; hits give high values.
Assay [5] concerns the target Calcium-dependent protein kinase 1 (Plasmodium falciparum (isolate 3D7)) (UniProt P62344). As to the kind of experiment: PfCDPK1 kinase inhibitors, biochemical, TCAMS library (AID 1159585; cut-off not given, nearly all actives have IC50 up to about 0.98 µM;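 note: inhibitors leave more ATP so luminescence rises with inhibition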). To be noted: recombinant PfCDPK1, Kinase-Glo ATP depletion luminescence.
In assay [6] the target is Plasmodium falciparum protein kinase 6 (PK6, PF3D7_1337100) (UniProt Q8IDW1). Briefly: PfPK6 kinase inhibitors, biochemical, TCAMS library (AID 1159586). To be noted: recombinant PfPK6, Kinase-Glo ATP depletion luminescence.
Assay [7] addresses Protein kinase 7 (PK7), Plasmodium falciparum 3D7 (PF3D7_0213400) (UniProt Q7YTF7). As to the kind of experiment: inhibition of Plasmodium PK7 catalytic activity – biochemical, TCAMS antimalarial set, Kinase-Glo luminescence (AID 1159587). To be noted: recombinant PfPK7, Kinase-Glo ATP depletion luminescence.
Assay [8] has as its target Calcium-dependent protein kinase 4 (Plasmodium falciparum (isolate 3D7)) (UniProt Q8IBS5). Briefly: PfCDPK4 kinase inhibitors, biochemical, TCAMS library (AID 1159588; cut-off not given, nearly all actives have IC50 up to about 0.91 µM). To be noted: recombinant PfCDPK4, Kinase-Glo ATP depletion luminescence.

Chain of Calcium-dependent protein kinase 4 (Plasmodium falciparum (isolate 3D7)) (Q8IBS5 whole entry, looked up): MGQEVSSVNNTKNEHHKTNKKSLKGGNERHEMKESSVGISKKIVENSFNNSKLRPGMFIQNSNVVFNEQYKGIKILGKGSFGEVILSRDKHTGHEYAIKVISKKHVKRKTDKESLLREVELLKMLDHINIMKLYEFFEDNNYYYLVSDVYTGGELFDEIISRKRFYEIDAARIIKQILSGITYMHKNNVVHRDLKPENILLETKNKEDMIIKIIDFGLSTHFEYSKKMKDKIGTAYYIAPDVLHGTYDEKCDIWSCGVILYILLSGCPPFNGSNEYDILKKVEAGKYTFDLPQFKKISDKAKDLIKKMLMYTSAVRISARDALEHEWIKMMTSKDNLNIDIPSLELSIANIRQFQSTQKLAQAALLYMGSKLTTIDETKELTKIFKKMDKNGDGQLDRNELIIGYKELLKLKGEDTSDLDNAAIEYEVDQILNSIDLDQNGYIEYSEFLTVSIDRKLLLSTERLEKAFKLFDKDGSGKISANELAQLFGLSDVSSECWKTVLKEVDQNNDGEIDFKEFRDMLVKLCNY
Chain of L-lactate dehydrogenase (Plasmodium falciparum (isolate CDC / Honduras)) (Q27743 whole entry, looked up): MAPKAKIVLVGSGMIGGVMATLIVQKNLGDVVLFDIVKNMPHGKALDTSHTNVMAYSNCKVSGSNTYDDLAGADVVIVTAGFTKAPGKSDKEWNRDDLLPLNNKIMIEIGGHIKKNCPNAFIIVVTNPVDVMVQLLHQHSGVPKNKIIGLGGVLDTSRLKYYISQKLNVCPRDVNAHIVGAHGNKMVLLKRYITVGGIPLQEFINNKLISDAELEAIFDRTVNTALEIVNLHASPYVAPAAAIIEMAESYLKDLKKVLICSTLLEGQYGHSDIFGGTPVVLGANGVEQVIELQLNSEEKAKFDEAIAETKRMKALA
Chain of Plasmodium falciparum protein kinase 6 (PK6, PF3D7_1337100) (Q8IDW1 1-305): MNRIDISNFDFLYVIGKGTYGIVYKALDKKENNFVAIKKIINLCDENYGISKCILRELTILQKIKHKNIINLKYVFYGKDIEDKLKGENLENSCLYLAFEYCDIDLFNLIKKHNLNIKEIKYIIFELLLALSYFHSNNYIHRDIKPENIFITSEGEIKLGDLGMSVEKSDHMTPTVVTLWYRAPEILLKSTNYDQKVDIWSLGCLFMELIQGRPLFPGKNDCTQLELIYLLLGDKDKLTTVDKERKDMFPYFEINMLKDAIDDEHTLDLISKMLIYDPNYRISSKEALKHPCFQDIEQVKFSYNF
Chain of Calcium-dependent protein kinase 1 (Plasmodium falciparum (isolate 3D7)) (P62344 whole entry, looked up): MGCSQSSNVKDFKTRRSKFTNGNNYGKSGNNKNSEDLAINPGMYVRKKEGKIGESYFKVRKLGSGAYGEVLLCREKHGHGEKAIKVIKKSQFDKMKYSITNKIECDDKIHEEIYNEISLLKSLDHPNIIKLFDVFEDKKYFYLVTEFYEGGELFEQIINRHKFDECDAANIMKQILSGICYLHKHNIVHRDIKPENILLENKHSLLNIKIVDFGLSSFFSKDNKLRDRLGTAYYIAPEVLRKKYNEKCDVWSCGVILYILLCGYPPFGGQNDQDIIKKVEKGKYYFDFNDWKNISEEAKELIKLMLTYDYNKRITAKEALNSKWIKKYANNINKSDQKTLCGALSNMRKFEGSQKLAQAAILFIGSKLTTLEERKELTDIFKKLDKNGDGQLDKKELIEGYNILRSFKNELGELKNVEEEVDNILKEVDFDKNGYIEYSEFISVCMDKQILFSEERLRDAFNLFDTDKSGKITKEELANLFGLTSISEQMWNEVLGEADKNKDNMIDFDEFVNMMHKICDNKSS
Chain of Protein kinase 7 (PK7), Plasmodium falciparum 3D7 (PF3D7_0213400) (Q7YTF7 1-343): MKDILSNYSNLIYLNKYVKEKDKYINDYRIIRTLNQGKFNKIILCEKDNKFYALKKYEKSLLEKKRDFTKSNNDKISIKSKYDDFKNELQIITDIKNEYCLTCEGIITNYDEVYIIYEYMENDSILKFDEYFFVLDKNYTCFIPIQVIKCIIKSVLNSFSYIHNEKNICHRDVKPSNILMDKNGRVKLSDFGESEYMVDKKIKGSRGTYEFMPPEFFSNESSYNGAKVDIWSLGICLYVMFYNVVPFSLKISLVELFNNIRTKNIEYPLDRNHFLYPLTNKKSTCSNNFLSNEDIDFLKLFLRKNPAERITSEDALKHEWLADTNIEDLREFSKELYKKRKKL

With `Cn1nccc1C(=O)NCCNCc1ccc(-c2cccc(-c3nc4ccccc4[nH]3)c2)cc1`, the growth inhibition in assay [1] is 87% (active); in assay [4], 101% (active). For the same compound, the figures for the inhibition in assay [2] and in assay [3] were 35% and 2%, respectively. Also, the outcome in assay [5], in assay [6], in assay [7] and in assay [8] was inactive.

In the case of `O=c1nc(C=Cc2ccc(Br)cc2)oc2ccccc12`, the growth inhibition is 66% (active) in assay [1] and 97% (active) in assay [4]. Moreover, the inhibition in assay [2] is -8%; in assay [3] it was -1%. In addition, the outcome in assay [5], in assay [6], in assay [7] and in assay [8] was inactive.

As to `N=C(N)c1ccc2nc(SCc3ccccc3)[nH]c2c1`, the figures for the growth inhibition in assay [1] and in assay [4] were 100% (active) and 97% (active), respectively. The inhibition in assay [2] was -1%; in assay [3], 1%. Further, the result in assay [5], in assay [6], in assay [7] and in assay [8] was inactive.

With `O=C1SC(=Cc2ccc(O)c(O)c2)C(=O)N1c1ccccc1`, the growth inhibition in assay [1] is 17%; in assay [4], 91% (active). The inhibition in assay [2] was 12%; in assay [3], -5%. For the same compound, the outcome in assay [5], in assay [6], in assay [7] and in assay [8] was inactive.

For the compound `COc1ccc(CCNCC(O)c2cccc(Br)c2)c(Cl)c1OC` (stereo not given), the results for the growth inhibition in assay [1] and in assay [4] were 70% (active) and 87% (active), respectively. The figures for the inhibition in assay [2] and in assay [3] were 18% and 0%, respectively. In addition, the result in assay [5], in assay [6], in assay [7] and in assay [8] was inactive.

On to `COc1ccc(-c2cc(NCc3ccc(-n4ccnc4)cc3)nc(Nc3ccccc3)n2)cc1`, for which the growth inhibition in assay [1] was 79% (active); in assay [4], 101% (active). Further, the inhibition in assay [2] was 8%; in assay [3] it was 0%. The outcome in assay [5], in assay [6], in assay [7] and in assay [8] was inactive.

In the case of `Cc1cc(-c2ccc(CNCc3ccc(F)cc3)cc2)ccc1S(=O)(=O)NCCN1CCCC1`, the growth inhibition in assay [1] is 41%; in assay [4], 100% (active). Also, the inhibition was 95% (active) in assay [2] and -1% in assay [3]. The outcome in assay [5], in assay [6], in assay [7] and in assay [8] was inactive.

Take `CC(C)(C)c1ccc(CN2CCC(CNC(=O)c3cc(-c4ccccc4F)cs3)C2)cc1` (stereo not given): the growth inhibition in assay [1] was 98% (active); in assay [4], 100% (active). For the same compound, the inhibition in assay [2] was 46%; in assay [3], 4%. The result in assay [5], in assay [6], in assay [7] and in assay [8] was inactive.

For `OCCN1CCN(C2Cc3ccc(F)cc3Sc3ccc(Cl)cc32)CC1` (stereo not given), the growth inhibition was 26% in assay [1] and 98% (active) in assay [4]. Besides, the inhibition in assay [2] was 56% (active); in assay [3], 3%. Moreover, the result in assay [5], in assay [6], in assay [7] and in assay [8] was inactive.

As to `Fc1ccc2nc(-c3cccc(-c4ccc(CN5CCCCC5)cc4)c3)[nH]c2c1`, the growth inhibition was 97% (active) in assay [1] and 99% (active) in assay [4]. Also, the inhibition in assay [2] was 46%; in assay [3], -2%. In addition, the outcome in assay [5], in assay [6], in assay [7] and in assay [8] was inactive.

Turning to `CCOC(=O)c1ccc(NC(=O)Nc2cccc(-c3cccc(-c4nc5ccccc5[nH]4)c3)c2)cc1`, the growth inhibition in assay [1] is 99% (active); in assay [4], 100% (active). In addition, the figures for the inhibition in assay [2] and in assay [3] were 76% (active) and -3%, respectively. In addition, the result in assay [5], in assay [6], in assay [7] and in assay [8] was inactive.

As for `Cc1ccccc1C1CCN(C2CCC(NC(=O)C3=Cc4ccccc4OC3)CC2)CC1` (stereo not given), the growth inhibition in assay [1] was 15%; in assay [4], 91% (active). The inhibition in assay [2] is 26%; in assay [3] it was -4%. The result in assay [5], in assay [6], in assay [7] and in assay [8] was inactive.

For `COc1ccc(NC(=O)CCNc2cc(C)nc(NCc3cccc(C)c3)n2)cc1`, the growth inhibition in assay [1] was 25%; in assay [4] it was 100% (active). Besides, the values for the inhibition in assay [2] and in assay [3] were 14% and 1%, respectively. Besides, the outcome in assay [5], in assay [6], in assay [7] and in assay [8] was inactive.

With `CC1CCCN1Cc1ccc(-c2ccc3c(=O)cc(CCc4cccc(F)c4F)n(CC(=O)N(C)Cc4ccc(-c5ccc(C(F)(F)F)cc5)cc4)c3n2)cc1` (stereo not given), the growth inhibition in assay [1] is 91% (active); in assay [4] it was 102% (active). Also, the inhibition in assay [2] was 0%; in assay [3], 3%. Further, the result in assay [5], in assay [6], in assay [7] and in assay [8] was inactive.

In the case of `CN(C)CCNC(=O)NC1CN(c2ncnc3cc(-c4ccccc4)sc23)C1`, the growth inhibition was 39% in assay [1] and 100% (active) in assay [4]. The inhibition in assay [2] was 7%; in assay [3] it was 5%. The result in assay [5], in assay [6], in assay [7] and in assay [8] was inactive.

With `Cc1ccc(CN2CCCCC(NC(=O)c3cc4ccccc4s3)C2)cc1` (stereo not given), the growth inhibition in assay [1] was 8%; in assay [4], 94% (active). The results for the inhibition in assay [2] and in assay [3] were 9% and -1%, respectively. Besides, the result in assay [5], in assay [6], in assay [7] and in assay [8] was inactive.

As to `NC(N)=Nc1ccc(CCc2ccc(N=C(N)N)cc2)cc1`, the growth inhibition in assay [1] is 95% (active); in assay [4] it was 96% (active). The inhibition in assay [2] is 57% (active); in assay [3], -1%. Further, the outcome in assay [5], in assay [6], in assay [7] and in assay [8] was inactive.

For `COC(=O)c1c(NC(=O)c2cccc(C(F)(F)F)c2)sc2c1CCN(Cc1ccccc1)C2`, the growth inhibition in assay [1] is 61% (active); in assay [4], 84% (active). Further, the inhibition is 9% in assay [2] and 0% in assay [3]. Besides, the outcome in assay [5], in assay [6], in assay [7] and in assay [8] was inactive.

Turning to `COc1ccccc1CNC(=O)c1cc(OC)c(OC)cc1NC(=O)c1cccs1`, the growth inhibition is 71% (active) in assay [1] and 88% (active) in assay [4]. The inhibition in assay [2] is 12%; in assay [3], 3%. The result in assay [5], in assay [6], in assay [7] and in assay [8] was inactive.

In the case of `Cc1cc(-c2ccc(NC(=O)N3CCc4cc(Br)c(N5CCN(C)CC5)cc43)cc2)cc(C)n1`, the growth inhibition in assay [1] was 4%; in assay [4], 92% (active). The inhibition in assay [2] was 29%; in assay [3], -2%. The outcome in assay [5], in assay [6], in assay [7] and in assay [8] was inactive.
